Experimental findings from PubChem BioAssay (Tox21) are described below.

Test [1] can be described thus: qHTS assay to identify small molecule antagonists of the thyroid receptor (TR) signaling pathway - cell viability counter screen (AID 743064). Also: nearly all actives have a fitted effect of over 50% in size. Also: potency is read from the fitted curve at half-maximal effect. The procedure, abridged:
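Plate GH3.TRE-Luc cells; incubate 4 h at 37 °C; add compound, then T3 to 1 nM final; incubate 23.5 h; add CellTiter-Fluor; incubate 30 min at 37 °C, 5% CO2; read fluorescence.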
A general note: Quantitative high-throughput screening tests each substance at several concentrations.

The nature of test [2]: qHTS assay to identify small molecule antagonists of the thyroid receptor (TR) signaling pathway (AID 743065). Also: nearly all actives have a fitted effect of over 55% in size. Also: potency is read from the fitted curve at half-maximal effect. The procedure, abridged: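 GH3.TRE-Luc rat pituitary cells (two TREs driving luciferase) were dosed with compound, then stimulated with 1 nM T3 (final) for 23.5 h at 37 C. ONE-Glo luminescence was the read-out, with CellTiter-Fluor fluorescence as the cytotoxicity counter-screen.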

Test [3] deals with thyroid hormone receptor (rat, GH3 cells). Nature of the test: qHTS assay to identify small molecule agonists of the thyroid receptor (TR) signaling pathway (AID 743066; calls by dose curve).
In test [4] the target is Estrogen receptor (Homo sapiens) (UniProt P03372). The experiment in a line: qHTS assay to identify small molecule antagonists of the estrogen receptor alpha (ER-alpha) signaling pathway (AID 743069; active = well fitted curve in the direction sought with a large enough effect in the signal ratio in the repeat runs, not every such curve was filed as active; the % refers to the signal ratio). The procedure, abridged:
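Beta-lactamase FRET fluorescence is read after 2 hr at room temperature with LiveBLAzer B/G substrate. Before that, ER-alpha-bla HEK293 cells sit 4 hr after plating, then receive compound plus 17beta-estradiol and incubate 18 hr at 37C.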

For test [5] the target is unchanged. Nature of the test: qHTS assay to identify small molecule agonists of the estrogen receptor alpha (ER-alpha) signaling pathway (AID 743075; calls by dose curve;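 also: HEK293 GripTite cells with ER-alpha and UAS-driven beta-lactamase reporter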).
A short description of test [6]: qHTS assay to identify small molecule antagonists of the estrogen receptor alpha (ER-alpha) signaling pathway using the BG1 cell line (AID 743080; calls by dose curve;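 also: BG1 cells stimulated with 17beta-estradiol alongside compound; series mostly up to about 70 µM; nearly all actives have a fitted effect of over 25% in size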). The procedure, abridged: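 BG1-Luc-4E2 cells (endogenous full-length ER-alpha, 4xERE luciferase) hormone-starved 5 days in charcoal-stripped FBS, plated 4,000/well for 24 h, then compound plus 17beta-estradiol for 21.5 h at 37 C; ONE-Glo luminescence read.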

Test [7] is described as follows: qHTS assay to identify small molecule antagonists of the estrogen receptor alpha (ER-alpha) signaling pathway using the BG1 cell line - cell viability counter screen (AID 743081).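 Also: compound given together with 17beta-estradiol as the ER stimulus; series mostly up to about 70 µM; nearly all actives have a fitted effect of over 45% in size.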
A further test concerns the target Aromatase (Homo sapiens) (UniProt P11511). Nature of the test: qHTS assay to identify aromatase inhibitors (AID 743083). Also: nearly all actives have a fitted effect of over 55% in size. Also: potency is read from the fitted curve at half-maximal effect.
A short description of test [8]: qHTS assay to identify aromatase inhibitors - cell viability counter screen (AID 743084).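 Also: cells stimulated with testosterone during compound exposure; nearly all actives have a fitted effect of over 55% in size.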 Also: potency is read from the fitted curve at half-maximal effect.
Test [9] addresses Aryl hydrocarbon receptor (Homo sapiens) (UniProt P35869). Nature of the test: qHTS assay to identify small molecule that activate the aryl hydrocarbon receptor (AhR) signaling pathway (AID 743085). Also: nearly all actives have a fitted effect of over 15% in size. Also: potency is read from the fitted curve at half-maximal effect.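 As to activation: HG2L7.5c1 human HepG2 liver cells with stably integrated DRE-driven firefly reporter; series mostly up to about 70 µM.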 The procedure, abridged: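 Steps: seed HepG2-AhR-luc cells; allow 5 h at 37C; pin-transfer test compound or vehicle; incubate 24 h at 37C; add viability dye (30 min, 37C) and read fluorescence; add luciferase substrate (30 min, RT) and read luminescence.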

Test [10] in a line: qHTS assay to identify small molecule that activate the aryl hydrocarbon receptor (AhR) signaling pathway - cell viability counter screen (AID 743086).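 Also: HepG2 liver cells carrying the AhR DRE luciferase reporter; series mostly up to about 70 µM; nearly all actives have a fitted effect of over 45% in size.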 The procedure, abridged:
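HepG2-AhR-luc (HG2L7.5c1) cells, 4000/well, treated 24 h at 37 C with compound; viability measured as CellTiter-Fluor fluorescence after 30 min in the same wells as the luciferase read.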

Test [11] in a line: qHTS assay to identify small molecule antagonists of the peroxisome proliferator-activated receptor gamma (PPARg) signaling pathway - cell viability counter screen (AID 743194). Also: nearly all actives have a fitted effect of over 55% in size. The procedure, abridged: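 Cytotoxicity counter screen in PPARg-bla HEK293H cells, same wells as reporter assay. Compounds plus 50 nM rosiglitazone (final) for 17 h at 37 C, then viability read by CellTiter-Glo luminescence.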

Test [12] can be described thus: qHTS assay for small molecule agonists of the antioxidant response element (ARE) signaling pathway (AID 743202; active = well fitted activation curve with a large enough effect in the signal ratio in the repeat runs, not every such curve was filed as active; the % refers to the signal ratio; also: potency is read from the fitted curve at half-maximal effect). The procedure, abridged:
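HepG2 ARE-bla reporter line, 2,000 cells/well; 5 h preincubation 37 C/5% CO2; compound (DMSO) 16 h 37 C; B/G FRET substrate 2 h RT; fluorescence intensity.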

Test [13] is described as follows: qHTS assay for small molecule activators of the heat shock response signaling pathway - cell viability counter screen (AID 743209). Also: nearly all actives have a fitted effect of over 50% in size. The procedure, abridged: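 HSE-bla HeLa; 1500 cells/well; overnight 37 C, 5% CO2; compound 5 h 37 C; LiveBLAzer B/G substrate 2.5 h RT; CellTiter-Glo 30 min RT; luminescence.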
Test [14] in a line: qHTS assay for small molecule activators of the heat shock response signaling pathway (AID 743210; active = well fitted activation curve with a large enough effect in the signal ratio in the repeat runs, with a control signal flat, not every such curve was filed as active; the % refers to the signal ratio; also: series mostly up to about 63 µM). The procedure, abridged: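 Beta-lactamase reporter read-out: FRET substrate fluorescence after 2.5 h at RT, following 5 h compound treatment at 37 C of HeLa cells carrying HSE-driven bla reporter; quantitative HTS format.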
In test [15] the target is Estrogen receptor (Homo sapiens) (UniProt P03372). The experiment in a line: qHTS assay to identify small molecule agonists of the estrogen receptor alpha (ER-alpha) signaling pathway using the BG1 cell line (AID 743079). Also: nearly all actives have a fitted effect of over 20% in size.
Chain of Estrogen receptor (Homo sapiens) (P03372 whole entry, looked up): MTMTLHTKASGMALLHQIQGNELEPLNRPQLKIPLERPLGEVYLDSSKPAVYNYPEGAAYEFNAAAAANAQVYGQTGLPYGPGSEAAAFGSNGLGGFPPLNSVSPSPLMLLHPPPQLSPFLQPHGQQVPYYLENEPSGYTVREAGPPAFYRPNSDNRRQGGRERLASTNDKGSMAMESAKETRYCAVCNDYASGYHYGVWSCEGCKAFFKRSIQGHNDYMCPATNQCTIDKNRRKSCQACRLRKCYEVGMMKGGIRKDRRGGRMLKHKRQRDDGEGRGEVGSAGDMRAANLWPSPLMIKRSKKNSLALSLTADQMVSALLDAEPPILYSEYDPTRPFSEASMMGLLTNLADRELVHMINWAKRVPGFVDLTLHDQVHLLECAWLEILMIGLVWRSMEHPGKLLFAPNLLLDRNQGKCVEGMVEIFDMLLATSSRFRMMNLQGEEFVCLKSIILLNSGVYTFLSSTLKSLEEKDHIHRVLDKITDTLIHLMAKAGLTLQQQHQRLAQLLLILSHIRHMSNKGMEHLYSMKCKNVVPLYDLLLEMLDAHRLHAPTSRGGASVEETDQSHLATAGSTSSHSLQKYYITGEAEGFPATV
Test [16] deals with Peroxisome proliferator-activated receptor gamma (Homo sapiens) (UniProt P37231). Nature of the test: qHTS assay to identify small molecule agonists of the peroxisome proliferator-activated receptor gamma (PPARg) signaling pathway (AID 743094; active = well fitted activation curve with a large enough effect in the signal ratio in the repeat runs, not every such curve was filed as active; the % refers to the signal ratio). The procedure, abridged:
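HEK293H PPARg-bla cells, 5 h settle at 37C/5% CO2; compound (DMSO) 17 h, 37C; B/G FRET substrate 1 h RT; fluorescence intensity read-out. qHTS format.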

Test [17] can be described thus: qHTS assay for small molecule agonists of the antioxidant response element (ARE) signaling pathway - cell viability counter screen (AID 743203; calls by dose curve; also: nearly all actives have a fitted effect of over 55% in size). The procedure, abridged: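 Luminescence read-out (CellTiter-Glo, 30 min at room temperature) measured cell viability in the same wells as the ARE beta-lactamase reporter. HepG2 ARE-bla cells were treated with compounds for 16 hrs at 37C/5% CO2.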

Test [18] concerns the target Peroxisome proliferator-activated receptor gamma (Homo sapiens) (UniProt P37231). The experiment in a line: qHTS assay to identify small molecule antagonists of the peroxisome proliferator-activated receptor gamma (PPARg) signaling pathway (AID 743191; calls by dose curve; also: nearly all actives have a fitted effect of over 30% in size; also: potency is read from the fitted curve at half-maximal effect). The procedure, abridged:
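GeneBLAzer PPARg UAS-bla HEK293H cells, 5 h post-plating, exposed to compounds 17 h at 37C. LiveBLAzer B/G FRET substrate added for 1 h at room temperature; beta-lactamase reporter read by fluorescence intensity.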

A short description of test [19]: qHTS assay to identify small molecule antagonists of the estrogen receptor alpha (ER-alpha) signaling pathway - cell viability counter screen (AID 743074; calls by dose curve;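 also: HEK293 cells carrying ER-alpha-UAS-bla reporter stimulated with 17beta-estradiol; nearly all actives have a fitted effect of over 45% in size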).

“And” between values parts separate entries of the source, which are not always exact repeats. Identical values can stand only once. Inconclusive results are not listed. A structure can be active in one record and inactive in another. The source made the active and inactive calls. Unless noted, calls follow the shape of the dose curve; as a rule, active = well fitted curve in the direction sought with a large enough effect in the repeat runs; inconclusive = weak or mixed curves; inactive = no such curve, though single readings can be large; an effect the other way counts as inactive or inconclusive.

Chain of Peroxisome proliferator-activated receptor gamma (Homo sapiens) (P37231 whole entry, looked up): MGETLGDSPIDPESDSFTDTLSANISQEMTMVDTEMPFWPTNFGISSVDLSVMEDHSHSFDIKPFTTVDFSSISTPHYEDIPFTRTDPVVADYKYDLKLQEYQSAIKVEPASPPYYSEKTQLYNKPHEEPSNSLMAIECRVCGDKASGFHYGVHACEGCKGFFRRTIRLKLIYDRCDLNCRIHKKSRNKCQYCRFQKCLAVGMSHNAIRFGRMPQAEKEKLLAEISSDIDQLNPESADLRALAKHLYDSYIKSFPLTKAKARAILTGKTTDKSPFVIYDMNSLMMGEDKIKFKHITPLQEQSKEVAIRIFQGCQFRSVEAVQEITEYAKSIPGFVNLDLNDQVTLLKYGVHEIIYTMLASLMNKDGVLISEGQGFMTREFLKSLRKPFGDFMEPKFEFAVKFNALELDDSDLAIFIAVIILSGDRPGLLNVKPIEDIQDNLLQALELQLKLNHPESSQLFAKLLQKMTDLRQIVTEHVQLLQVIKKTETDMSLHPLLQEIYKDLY
Chain of Aryl hydrocarbon receptor (Homo sapiens) (P35869 whole entry, looked up): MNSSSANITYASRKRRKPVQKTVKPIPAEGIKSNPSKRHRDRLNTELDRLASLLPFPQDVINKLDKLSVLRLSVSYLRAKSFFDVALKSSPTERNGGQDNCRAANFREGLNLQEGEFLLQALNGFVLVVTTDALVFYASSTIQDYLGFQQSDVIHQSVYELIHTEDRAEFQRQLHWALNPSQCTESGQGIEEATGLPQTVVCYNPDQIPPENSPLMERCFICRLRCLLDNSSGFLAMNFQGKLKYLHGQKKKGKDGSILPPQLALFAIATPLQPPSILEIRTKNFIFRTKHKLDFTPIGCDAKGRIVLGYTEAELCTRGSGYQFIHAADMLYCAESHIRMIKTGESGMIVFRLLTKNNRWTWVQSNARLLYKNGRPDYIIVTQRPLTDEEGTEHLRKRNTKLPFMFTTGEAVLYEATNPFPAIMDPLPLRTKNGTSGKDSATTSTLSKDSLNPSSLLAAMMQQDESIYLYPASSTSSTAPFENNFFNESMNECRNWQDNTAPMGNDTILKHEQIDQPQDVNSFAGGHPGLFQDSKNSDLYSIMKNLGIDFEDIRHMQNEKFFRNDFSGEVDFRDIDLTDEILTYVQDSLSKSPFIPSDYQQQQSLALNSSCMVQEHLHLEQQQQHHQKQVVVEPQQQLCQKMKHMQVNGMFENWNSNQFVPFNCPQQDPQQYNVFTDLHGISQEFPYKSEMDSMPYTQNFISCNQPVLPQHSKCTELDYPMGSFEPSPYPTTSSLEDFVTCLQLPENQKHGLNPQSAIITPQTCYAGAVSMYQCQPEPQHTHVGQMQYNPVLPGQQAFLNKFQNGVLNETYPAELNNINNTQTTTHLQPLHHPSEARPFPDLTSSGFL
Chain of Aromatase (Homo sapiens) (P11511 whole entry, looked up): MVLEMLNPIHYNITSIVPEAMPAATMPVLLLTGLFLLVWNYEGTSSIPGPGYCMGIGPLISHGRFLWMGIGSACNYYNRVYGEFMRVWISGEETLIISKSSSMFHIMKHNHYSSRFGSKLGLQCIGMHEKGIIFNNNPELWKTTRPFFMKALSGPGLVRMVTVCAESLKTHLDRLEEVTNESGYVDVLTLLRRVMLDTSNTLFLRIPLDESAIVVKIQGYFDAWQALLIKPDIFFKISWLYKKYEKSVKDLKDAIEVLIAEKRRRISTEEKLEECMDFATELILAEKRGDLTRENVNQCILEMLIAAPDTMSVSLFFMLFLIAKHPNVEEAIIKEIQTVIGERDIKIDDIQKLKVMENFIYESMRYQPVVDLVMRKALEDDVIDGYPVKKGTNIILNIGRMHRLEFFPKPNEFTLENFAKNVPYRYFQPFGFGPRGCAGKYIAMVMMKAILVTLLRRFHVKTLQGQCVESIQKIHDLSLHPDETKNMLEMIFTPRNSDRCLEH

Take `CC1=CC(C)C(C=O)CC1` (stereo not drawn): the Potency entry (in test [1]; in test [2]; in [5]; in test [7]; with Aromatase (Homo sapiens); in test [8]) was “inactive” each time. For the same compound, the Potency entry in test [9], in test [10] and in test [12] was “inactive” each time. For the same compound, the compound was classed as inactive in test [3], in test [4], in test [6], in test [11], in test [13] and in [14].

As for `CN1CCCC1`, the Potency result (in test [1]; in test [2]; in [5]; in [15]; in test [7]; with Aromatase (Homo sapiens)) was “inactive” each time. The Potency entry in [8], in test [10], in [12] and in [17] was “inactive” throughout. The outcome in test [3], in test [4], in [6], in [16], in test [13] and in test [14] was inactive.

For the compound `N=C(N)c1ccc(OCCCOc2ccc(C(=N)N)cc2)cc1`, the Potency entry in test [1], in test [2], in test [5], in test [15], in test [7] and in test [8] was “inactive” in each case. Further, the Potency entry in test [9], in [18] and in [17] was “inactive” in each case. The result in test [3], in test [4], in test [6], in test [11], in test [13] and in test [14] was inactive.

With `CCCN(CCC)CCc1cccc2c1CC(=O)N2`, the Potency entry (in test [1]; in test [2]; in test [7]; in the test with Aromatase (Homo sapiens); in test [8]; in test [9]) was “inactive” in each case. Besides, the Potency entry in test [10] and in [12] was “inactive” in each case. For the same compound, the call in test [3], in test [19], in test [16], in [11], in test [13] and in test [14] was inactive.

In the case of `COC(=O)c1cc(C(=O)OC)cc(S(=O)(=O)O)c1`, the Potency entry (in test [1]; in test [2]; in test [7]; with Aromatase (Homo sapiens); in [8]; in test [9]) was “inactive” each time. Also, the Potency result in test [10], in [18] and in test [17] was “inactive” throughout. Besides, the result in test [3], in test [19], in test [16], in test [11] and in test [14] was inactive.

For `CCCCOCCOCCOCCCC`, the Potency entry (in [1]; in test [2]; in [7]; with Aromatase (Homo sapiens); in test [8]; in [9]) was “inactive” each time. For the same compound, the Potency entry in test [10] and in test [17] was “inactive” each time. Besides, the compound was called inactive in test [3], in [19], in test [16], in test [11], in [13] and in [14].

Consider `CN1CC(=O)NC1=N`, for which the Potency result (in test [1]; in test [2]; in [7]; in the test with Aromatase (Homo sapiens); in test [8]; in test [9]) was “inactive” in each case. The Potency entry in test [10] and in [12] was “inactive” in each case. For the same compound, the call in [3], in [19], in test [11], in test [13] and in test [14] was inactive.

Regarding `CCOC(=O)c1c(C)n(C)c2ccc(O)cc12`, the Potency result (in test [1]; in test [2]; in test [7]; with Aromatase (Homo sapiens); in [8]; in test [10]) was “inactive” each time. The Potency entry in [17] was “inactive”. The call in test [3], in test [19], in test [13] and in test [14] was inactive. Further, the Potency in test [9] is 1.68 µM (active).

Take `OC[C@]1(O)OC[C@@H](O)[C@H](O)[C@@H]1O`: the Potency result (in [1]; in test [2]; in test [7]; with Aromatase (Homo sapiens); in [8]; in test [9]) was “inactive” in each case. For the same compound, the Potency entry in test [10], in [18], in test [12] and in test [17] was “inactive” each time. For the same compound, the result in test [3], in test [19], in test [16], in test [13] and in [14] was inactive.

With `Brc1c(NC2=NCCN2)ccc2nccnc12`, the Potency result (in test [1]; in test [2]; in test [7]; with Aromatase (Homo sapiens); in [8]; in test [10]) was “inactive” each time. Moreover, the Potency entry in test [12] and in test [17] was “inactive” each time. In addition, the call in test [3], in test [19], in test [11], in test [13] and in test [14] was inactive.

Regarding `C[N+](C)(C)CC(O)CC(=O)[O-]` (stereo not drawn), the Potency result (in test [1]; in [2]; in test [7]; in the test with Aromatase (Homo sapiens); in test [8]; in test [9]) was “inactive” each time. Further, the Potency result in test [10], in test [12] and in test [17] was “inactive” in each case. In addition, the call in test [3], in [19], in test [16], in test [11], in test [13] and in test [14] was inactive.

Turning to `CC(C)(C)c1ccc(O)c(O)c1`, the Potency was 70.9 µM (active) and 56.1 µM (active) in test [1]; 56.3 µM (active) and 24.3 µM (active) in test [2]; “inactive and 12.6 µM (active)” in the test with Aromatase (Homo sapiens); 54.5 µM (active) in test [8]; 70.9 µM (active) and 34.4 µM (active) in [9]; 18 µM (active) in test [18]. The Potency in [12] was 28.2 µM (active) and 24.3 µM (active). The result in test [3], in test [19], in test [11] and in test [13] was inactive. In addition, the Potency entry in test [7] and in [10] was “inactive” each time.

Take `O=c1[nH]c(=O)n([C@H]2C[C@H](O)[C@@H](CO)O2)cc1I`: the Potency entry (in test [1]; in test [2]; in [7]; in the test with Aromatase (Homo sapiens); in test [8]; in [9]) was “inactive” in each case. For the same compound, the Potency result in test [10], in [12] and in test [17] was “inactive” in each case. Also, the compound was called inactive in [3], in test [19], in test [11], in test [13] and in test [14].

As to `Cc1c(O)cccc1O`, the Potency result (in test [1]; in test [2]; in test [5]; in [15]; in [7]; with Aromatase (Homo sapiens)) was “inactive” in each case. In addition, the Potency entry in test [8], in test [10], in test [12] and in test [17] was “inactive” in each case. Besides, the compound was classed as inactive in [3], in test [19], in test [11], in [13] and in [14].
